Where “and” joins values, the source holds several entries; their conditions need not be identical. Equal entries are not always repeated. In all, about 650,000 compounds went through this assay and about 6,800 (1%) were called active. No stated cut-off is given here; in the data, active means activation above about 4.9%; inactive means the rest. For the sample, actives were picked, then their nearest neighbours and some compounds at random. Some compounds were tested as several samples or in several runs, with calls that do not always agree.

Activation data for 58 compounds are collected here from PubChem BioAssay AID1508602 (The Scripps Research Institute Molecular Screening Center, 2020).

This assay deals with G-protein coupled receptor 151 (Homo sapiens) (UniProt Q8TDV0). Briefly: activates the human receptor GPR151, primary screen, cell-based, PathHunter beta-arrestin, luminescence (AID 1508602).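 Further: 0% = median of compound wells and 100% = cells with positive control.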 The settings on record: PathHunter beta-arrestin GPR151 cells, at 11.2 µM, stronger effect = higher value.
Chain of G-protein coupled receptor 151 (Homo sapiens) (Q8TDV0 whole entry, looked up): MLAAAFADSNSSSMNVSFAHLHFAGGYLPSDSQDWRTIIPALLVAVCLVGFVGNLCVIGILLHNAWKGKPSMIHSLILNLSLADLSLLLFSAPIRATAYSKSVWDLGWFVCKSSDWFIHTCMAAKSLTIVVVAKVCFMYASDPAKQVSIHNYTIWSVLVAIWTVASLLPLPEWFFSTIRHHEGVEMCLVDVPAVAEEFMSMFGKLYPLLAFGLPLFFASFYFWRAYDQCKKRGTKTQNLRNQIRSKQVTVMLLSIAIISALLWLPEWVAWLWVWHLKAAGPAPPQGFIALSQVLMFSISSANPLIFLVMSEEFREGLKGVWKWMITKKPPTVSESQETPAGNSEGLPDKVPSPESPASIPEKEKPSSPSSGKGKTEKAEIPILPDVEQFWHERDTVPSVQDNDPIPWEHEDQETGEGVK
As for `Cc1ccc(NC(=O)CSc2nnc(-c3ccc(O)cc3)n2C)cc1N`, the activation is -0.276% (inactive).
Turning to `C/C(=N\Nc1nc2c(c(=O)[nH]c(=O)n2C)n1CC(C)O)c1ccc(O)cc1` (stereo not drawn), the activation was -2.73% (inactive).
Regarding `COc1cc(C(C)=Nc2c(C)n(C)n(-c3ccccc3)c2=O)cc(O)c1OC`, the activation is 5.37% (active).
For the compound `CCOc1ccc(NC(=O)CSC2=C(C#N)C(c3ccc(Cl)cc3Cl)CC(=O)N2)cc1` (stereo not drawn), the activation is -1.43% (inactive).
Take `COc1ccc(NC(=O)C2CC(=O)N(C3CCCCC3)C2)cc1` (stereo not drawn): the activation is 0.591% (inactive).
For the compound `COc1ccc(/C=N/N=C2/NC(=O)CS2)c(OC)c1`, the activation is -0.156% (inactive).
For the compound `O=S(=O)(NC1CCCCC1)c1ccc(S(=O)(=O)n2cnc3ccccc32)cc1`, the activation was 3.37% (inactive).
Regarding `N#Cc1ccc(N2CCN(CCCNC(=O)Nc3ccccc3)CC2)cc1`, the activation is 5.03% (active).
Consider `Cc1cccc(NC(=O)CSc2ncn[nH]2)c1`, for which the activation was -0.535% (inactive).
`C/C(=N/NC(=O)c1ccccc1)c1ccc(F)cc1`: the activation was -1.24% (inactive).
On to `COc1cccc(/C=N/NC(=O)CSc2nc(C)cc(C)n2)c1OC`, for which the activation is 1.66% (inactive).
The same measure for `Cc1nnc(SCc2ccc(CSc3nnc(C)n3N)cc2)n1N`: -2.22% (inactive).
For `CCOc1cc(C2C3=C(CCCC3=O)NC3=C2C(=O)CCC3)cc(Br)c1OCC`, the activation is 5.4% (active).
Take `CC(C)CC(C(=O)Nc1cccc([N+](=O)[O-])c1)N1C(=O)c2ccccc2C1=O` (stereo not drawn): the activation is 15.7% (active).
`O=C(NNS(=O)(=O)c1ccc([N+](=O)[O-])cc1)Nc1cccc(C(F)(F)F)c1`: the activation was 0.535% (inactive).
With `Cc1ccc(C2=NC(c3ccc(F)cc3)NC(c3cc(Cl)ccc3O)C2)cc1` (stereo not drawn), the activation was 1.41% (inactive).
Turning to `COc1cc(/C=N/NC(=O)c2cccs2)cc(OC)c1OC`, the activation is -1.73% (inactive).
The figure for `CCCn1c(=O)c2c(nc3n(-c4ccc(C)cc4)c(C)c(C)n23)n(C)c1=O` is 3.26% (inactive).
Regarding `COCCNC(=O)c1cnn2c(C)c(Cc3ccc(Cl)cc3)c(C)nc12`, the activation was 0.41% (inactive).
For `O=C(NNC(=S)NC(=O)c1ccccc1[N+](=O)[O-])c1ccc(O)cc1`, the activation is -0.124% (inactive).
For the compound `CCSc1c(O)cnn(-c2ccccc2)c1=O`, the activation is 0.94% (inactive).
Regarding `Cn1cccc1CC(=O)N/N=C\c1c(Cl)cccc1Cl`, the activation was 0.023% (inactive).
With `CCc1nn(CCCN2CCN(c3cccc(Cl)c3)CC2)c(=O)n1CCOc1ccccc1`, the activation is 5.41% (active) and -0.0264% (inactive) and -0.848% (inactive).
As for `COc1ccc(-c2nnc(SCC(=O)NC(N)=O)o2)cc1`, the activation is 0.906% (inactive).
Turning to `CCOCCCNC(=O)NC1CCN(c2nc3ccccc3s2)CC1`, the activation was 5.41% (active).
Consider `O=C(Cc1coc2ccc3ccccc3c12)NC1CCN(Cc2ccccc2)CC1`, for which the activation is 1.58% (inactive).
The figure for `COc1ccc2c(c1)C=C(CN1CCN(CC3CCCCC3)C(CCO)C1)CO2` (stereo not drawn) is 5.13% (active); for `Cc1nn2c(N3CCNCC3)c3c(nc2c1-c1ccccc1)CCC3` it is -1.05% (inactive); for `N#CCCCSc1nnc(-c2ccc(C#N)cc2)o1` it is -0.162% (inactive).
In the case of `COC(=O)NNC(=S)Nc1cc(S(=O)(=O)N(C)C)ccc1C`, the activation was 6.15% (active).
As to `Cc1cc(=O)[nH]c(NCCC(=O)O)n1`, the activation was 0.811% (inactive).
In the case of `COc1ccc(N2C(=O)CSC2c2ccccc2F)cc1Cl` (stereo not drawn), the activation is -0.327% (inactive).
Turning to `NC(=O)c1nc(-c2ccccc2)nc2c1[nH]c(=O)n2-c1ccc(F)cc1`, the activation is 0.0137% (inactive).
Consider `Nc1nnnn1/N=C\c1ccc(O)c(O)c1`, for which the activation is 0.149% (inactive).
For `Cc1ccc(C(C)(C)C)c(OCCN2CCNCC2)c1`, the activation is 0.932% (inactive).
In the case of `CCOC(=O)c1sc(NC(=O)CSc2ncccn2)c(C#N)c1C`, the activation is 4.97% (active).
As to `CC(C)NS(=O)(=O)c1ccc(OCC(=O)NC2CCCCCC2)cc1`, the activation is -1.64% (inactive).
Regarding `O=C(COc1ccc(Br)cc1Cl)NCCO`, the activation is 0.504% (inactive).
Regarding `O=C(CCCCn1c(=O)[nH]c2ccccc2c1=O)N1CCN(c2cccc(Cl)c2)CC1`, the activation was -0.11% (inactive).
`COc1cccc(CNC(=O)CCC(=O)N2CC(C)Oc3ccc(C)cc32)c1` (stereo not drawn): the activation was 0.215% (inactive).
The figure for `O=[N+]([O-])c1ccccc1S(=O)(=O)NCCSCc1ccc(Cl)cc1` is -0.348% (inactive).
The same measure for `COc1ccc(NC(=O)/C(C#N)=C/c2ccccc2[N+](=O)[O-])cc1`: 0.536% (inactive); for `O=C(CCS(=O)(=O)c1cccc2nsnc12)N1CCCCCC1`: -0.702% (inactive).
Consider `O=C(COc1ccc(Cl)cc1Cl)NCc1nc(-c2ccccc2)no1`, for which the activation was -1.12% (inactive).
For `Cc1cc(C)cc(NC(=O)C(CC(C)C)NS(=O)(=O)c2ccc3c(c2)oc(=O)n3C)c1` (stereo not drawn), the activation is 3.86% (inactive).
In the case of `CCN(CC)C(=O)C1CCCN(c2cccc(C(=O)NCCc3ccc(OC)cc3)c2)C1` (stereo not drawn), the activation was -1.08% (inactive).
Regarding `CC(C)NCCOCCOc1ccc(I)cc1`, the activation is 0.568% (inactive).
As for `O=C(Nc1ccccc1)c1cnc(N2CCC(N3CCOCC3)CC2)s1`, the activation was -1.62% (inactive).
For `COC(=O)CN1C(=O)c2cccnc2Oc2ccc(C)cc21`, the activation was -1.68% (inactive).
In the case of `CC(C)(C)c1ccc(OCCCCNCCO)cc1`, the activation is 0.146% (inactive).
On to `O=C(C1CCCN1S(=O)(=O)c1ccc(Cl)cc1)N1CCCc2ccccc21` (stereo not drawn), for which the activation is -1.26% (inactive).
Turning to `NC(=O)c1ccnc(N2CCc3ccccc3C2)c1`, the activation is 0.149% (inactive).
Turning to `Cc1ccccc1NC(=O)CSc1nnc(NC(=O)CCc2ccccc2)s1`, the activation is -0.763% (inactive).
The figure for `CN(C)CC(C)(O)c1ccc2c(c1)CN(C(=O)c1cc(-c3ccsc3)n[nH]1)CCO2` (stereo not drawn) is -0.659% (inactive); for `CC1=C(C(=O)Nc2ccc(Cl)cc2)C(c2ccc([N+](=O)[O-])cc2)n2nnnc2N1` (stereo not drawn) it is 0.405% (inactive).
As for `COc1cccc(C(=O)Nc2sc3c(c2C(N)=O)CCCCCC3)c1`, the activation was 6.65% (active).
`COc1ccc(-c2csc3ncc(C(=O)N(C)C(C)C)c(=O)n23)cc1`: the activation is 1.24% (inactive).
Regarding `CCc1ccc(S(=O)(=O)N2CCCC(C(=O)c3ccc(OC)c(OC)c3)C2)s1` (stereo not drawn), the activation is 0.139% (inactive).
